Screens (PubChem)
MK inhibit – inhibitors of Streptococcus pneumoniae mevalonate kinase; purified MK, PK/LDH-coupled NADH absorbance 340 nm; inhibition, % at 10 µM; 65,000 compounds, 0.48% hits;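 active means ranked among the strongest by inhibition in the single 10 µM screen, a fixed top-ranked set picked for dose follow-up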
NADH coupling – inhibition of NAD/NADH coupling enzymes, library profiling | coupled PK/LDH NADH assays, four targets | IC50, µM (series often up to 10 µM), for inactives: at the highest dose inhibition | 65,000 compounds, 0.02% hits | AID 774;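 active means single-dose screening hits from any of four coupled enzyme assays that gave an IC50 when retested across doses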;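 further: the DPM-DC format reads NADH fluorescence rather than 340 nm absorbance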
DPM-DC inhibit – inhibitors of Streptococcus pneumoniae diphosphomevalonate decarboxylase; purified DPM-DC, PK/LDH coupled NADH fluorescence; calls only at 10 µM; 65,000 compounds, 0.49% hits;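 active means the 320 compounds with the highest percent inhibition in the single-dose primary screen, excluding strongly autofluorescent ones, cut at about 32% in these data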;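 further: kinetic rate of NADH fluorescence loss reporting ADP formed by the decarboxylase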
A340 absorber – compounds absorbing at 340 nm; compound absorbance at 340 nm, fold over control; fold change at 10 µM; 65,000 tested, under 10 active;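 active means at 10 µM dose, initial 340 nm absorbance at least 2 fold that of control wells; inactive means change under 2 fold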;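 further: initial absorbance extrapolated from kinetic A340 decline of NADH oxidation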
PMK inhibit – blocks S. pneumoniae phosphomevalonate kinase; purified PMK, PK/LDH-coupled NADH absorbance 340 nm; inhibition, % at 10 µM; 65,000 compounds, 0.49% hits; AID 539;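 active means top-ranked compounds by inhibition in the single 10 µM screen, taking a fixed number of the strongest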;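 further: 0% = full reaction with DMSO carrier and 100% = background rate without enzyme reaction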
Autofluor 339 – intrinsic fluorescence of library compounds, ex339/em460 – biochemical, MLSMR library, data from DPM-DC assay, artefact control, profiling panel | 65,000 compounds, 5.5% hits | fluorescence fold increase at 10 µM | compound autofluorescence, ex339/em460 nm, NADH buffer; active compounds read high; 1 = no-compound wells, NADH background | AID 709;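 active means at 10 µM, mean starting fluorescence two-fold or more over control wells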;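 further: signal is the first read of a kinetic run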
* hit, by the source's call; i = inactive; / = not tested or not shown; + = active, no number. In the library only some 6.8% were active in any assay of this set; here they are far more common.

SMILES	MK inhibit	NADH coupling	DPM-DC inhibit	A340 absorber	PMK inhibit	Autofluor 339
O=C(Nc1ccc2c(c1)oc1ccccc12)c1ccc2c(c1)OCO2	11	13%	i	1.1	9	1.9
COc1cc(C(=O)O)ccc1OC(C)=O	3	5%	i	1	13	1
C=CCNS(=O)(=O)c1cccc2cc(C(=O)O)c(O)cc12	4	9%	i	1	11	2.3*
Cc1oc2c(CN3CCOCC3)c(O)ccc2c(=O)c1-c1ccc(Br)cc1	6	6%	/	0.99	12	3.1*
CN(C)CCCNc1oc(-c2ccccc2)nc1C#N	4	5%	/	1.1	5	2.1*
CCSc1nc2c(c(=O)[nH]1)C(c1ccccn1)C1=C(CC(C)(C)CC1=O)N2 (stereo not drawn)	8	9%	/	1.1	9	2.2*
COCCCn1c(=N)c(C(=O)NCC2CCCO2)cc2c(=O)n3ccccc3nc21 (stereo not drawn)	4	9%	/	1	13	4.9*
COc1ccc([C@@H]2Sc3ccccc3N(CCN(C)C)C(=O)[C@@H]2OC(C)=O)cc1	7	2%	i	0.98	5	0.96
CCOc1ccc(-c2nc(C#N)c(N3CCN(Cc4ccccc4)CC3)o2)cc1	9	6%	i	1.1	7	1.8
Cc1c(OCc2nn[nH]n2)ccc2c3c(c(=O)oc12)CCCC3	0	2%	/	1.1	4	3.8*
C=C(C)Cn1c(-c2ccc(OC)cc2)nc2ccccc21	0	5%	i	0.98	14	1.1
COc1ccc2c(c1)c(=O)cc(C)n2CC(=O)NCc1ccco1	10	5%	i	1	5	1.2
CCOC(=O)C1=C(C)NC(C)=C(C(=O)OC)C1c1cccc([N+](=O)[O-])c1 (stereo not drawn)	4	3%	i	0.99	1	0.98
O=C(c1cnn2c(C(F)(F)F)cc(-c3ccc4c(c3)OCO4)nc12)N1CCCCC1	5	2%	i	1	1	1.4
CCOC(=O)c1ccc(NC(=O)N2CCN(Cc3cccc(F)c3)CC2)cc1	2	2%	i	1	7	1
CCOC(=O)c1cc2c(=O)n3cccc(C)c3nc2n(CC2CCCO2)c1=NC(C)=O (stereo not drawn)	0	5%	/	1	9	2.9*
COc1ccc(CNC(=O)c2cc3c(=O)n4ccccc4nc3n(Cc3cccnc3)c2=N)cc1	5	6%	i	1.1	0	1.9
CC1(C)C(C=C(Cl)Cl)C1C(=O)N1CCN(c2ccccc2)CC1 (stereo not drawn)	9	14%	+	1.1	0	1.2
Cc1c(Br)cc(C(=O)OC2CCN(C)CC2)c(C)c1C	3	3%	i	1.1	6	1.1
Cc1cc(C)n(-c2nc3c(c(=O)[nH]c(=O)n3C)n2C(C)C)n1	0	6%	i	0.98	17	1.1
COC(=O)c1[nH]c2cccc(OC)c2c1NC(=O)CCN1CC(C)CC(C)C1 (stereo not drawn)	9	13%	i	1.1	9	2.7*
CC(=O)CC(=O)Nc1ccccc1NC(C)=O	0	2%	i	0.99	0	1
Cn1c(-c2nonc2NC(=O)c2ccc(C(C)(C)C)cc2)nc2ccccc21	0	11%	i	1	10	2.6*
COc1cc2ccccc2cc1C(=O)Nc1cccnc1	0	0%	i	1.1	0	1.3
CCOc1cccc2cc(-c3cn4cc(C)ccc4n3)c(=O)oc12	1	3%	/	1.1	5	5*
SMILES	MK inhibit	NADH coupling	DPM-DC inhibit	A340 absorber	PMK inhibit	Autofluor 339
Clc1ccc2[nH]c3c(NCCN4CCOCC4)ncnc3c2c1	5	8%	i	1.1	12	1.4
CCCc1cc(=O)oc2cc(C)cc(OCC(=O)O)c12	4	2%	/	1.1	0	3.9*
Cn1c(=O)c2c(nc(SCCN3CCCCC3)n2Cc2ccccc2)n(C)c1=O	3	3%	i	1.1	7	1.1
COCCn1c(=O)c2c3c(sc2n(CC(N)=O)c1=O)CCCC3	4	3%	i	1	1	1.1
CCOC(=O)Cn1c2ccccc2c2nc3ccccc3nc21	2	3%	i	1.1	6	2.9*
Cc1ccc2c(CSc3nc4ccccc4c(=O)n3CCCO)cc(=O)oc2c1	0	4%	i	1	13	1
CCOC(=O)Nc1nnc(-c2ccc(OC)c(OC)c2)s1	9	11%	/	1.1	12	3.7*
OCCNc1nc(-c2ccccc2)c2ccccc2n1	3	8%	/	1	12	2.4*
CN(C)C(=O)N1CCC(C(=O)NCC2CCCO2)CC1 (stereo not drawn)	0	4%	i	1	12	1.1
CC1CCCN(C(=O)c2cc3c(-c4ccc(Cl)cc4)nn(C)c3s2)C1 (stereo not drawn)	2	4%	i	1	0	1
O=C(CSc1nnc2ccccn12)Nc1ccccc1C(=O)NC1CC1	0	17%	+	1	14	0.94
Nc1nc2nccc(-c3ccc(Cl)cc3)n2n1	7	12%	/	1.1	17	3.8*
O=C1C(=O)N(CCCN2CCOCC2)C(c2cccs2)/C1=C(/O)c1ccc2c(c1)OCO2 (stereo not drawn)	7	2%	i	1.1	0	1.1
COc1ccc(C2C(C(=O)N3CCOCC3)=C(C)NC3=C2C(=O)CC(C)(C)C3)c(OC)c1 (stereo not drawn)	4	4%	/	1.1	3	4.8*
CCN(CC)c1ccc2c(Cl)c(Br)c(=O)oc2c1	4	1%	i	1	0	1.5
Cc1cccn2c(=O)c3cc(C(=O)NCCCN4CCOCC4)n(C)c3nc12	3	2%	/	1.1	0	2.1*
Cc1ccccc1OCCCCCn1ccnc1	0	1%	i	1.1	4	1.1
Cc1ccc(N(CC(O)COCc2ccco2)S(=O)(=O)c2ccc(C)cc2)cc1 (stereo not drawn)	9	4%	i	1	4	1.1
CCCc1cc(NCCN2CCOCC2)n2c(nc3ccccc32)c1C#N	12	11%	/	1	9	2.3*
O=C(c1ccco1)N1CCN(C(=O)c2cc3c(s2)-c2ccccc2OC3)CC1	10	6%	/	1.1	0	2.4*
CCOc1ccc2[nH]c(=O)c(CN(CCO)C(=O)c3ccc(Br)cc3)cc2c1	1	19%	i	1.1	42*	2.6*
CC(=O)N(Cc1cc2cc(C)c(C)cc2n2nnnc12)CC1COCCO1 (stereo not drawn)	0	6%	i	1	18	1.1
COc1ccc(C(CC(=O)O)NC(=O)OC(C)(C)C)cc1 (stereo not drawn)	2	1%	i	1	0	1
Cc1cc(C)cc(NC(=O)CCN2CC(C)OC(C)C2)c1 (stereo not drawn)	0	2%	i	1	5	1.1
COc1ccc(S(=O)(=O)N(CC(=O)NCc2ccco2)C2CCCCC2)cc1OC	2	1%	i	1	0	1.1
